Our source for the AC50 and outcome values is PubChem BioAssay (EPA / NIEHS).

As usually defined, the AC50 is the concentration giving half of the maximal activity seen.

Molecules are shown by their SMILES. “And” between values parts separate entries of the source, which are not always exact repeats. Equal values may be shown once. Records with an inconclusive call do not appear. More than one record can exist for a structure, and the calls need not agree. The source made the active and inactive calls. The calls were made as follows, unless noted: active = hit-call score of the fitted dose curve at least 0.9, where 1 is the maximum; inconclusive = response in the unintended direction; inactive = score below 0.9.

Sequence of human CYP2B6, CYP2B6 (gene 1555) (P20813 whole entry, looked up): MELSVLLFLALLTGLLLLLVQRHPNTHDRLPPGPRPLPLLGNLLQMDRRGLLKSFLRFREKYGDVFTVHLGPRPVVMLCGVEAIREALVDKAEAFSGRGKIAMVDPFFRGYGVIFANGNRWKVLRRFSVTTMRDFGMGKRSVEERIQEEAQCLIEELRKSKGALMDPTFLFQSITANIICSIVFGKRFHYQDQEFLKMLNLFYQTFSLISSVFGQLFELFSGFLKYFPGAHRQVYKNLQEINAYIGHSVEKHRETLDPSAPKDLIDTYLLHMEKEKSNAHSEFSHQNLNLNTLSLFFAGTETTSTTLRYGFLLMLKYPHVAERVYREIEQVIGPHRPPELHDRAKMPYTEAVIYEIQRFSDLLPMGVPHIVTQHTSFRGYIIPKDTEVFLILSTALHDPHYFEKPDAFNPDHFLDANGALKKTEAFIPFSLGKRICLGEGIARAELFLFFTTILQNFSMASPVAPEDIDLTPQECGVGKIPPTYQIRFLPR
Sequence of human CYP2J2, CYP2J2 (gene 1573) (P51589 whole entry, looked up): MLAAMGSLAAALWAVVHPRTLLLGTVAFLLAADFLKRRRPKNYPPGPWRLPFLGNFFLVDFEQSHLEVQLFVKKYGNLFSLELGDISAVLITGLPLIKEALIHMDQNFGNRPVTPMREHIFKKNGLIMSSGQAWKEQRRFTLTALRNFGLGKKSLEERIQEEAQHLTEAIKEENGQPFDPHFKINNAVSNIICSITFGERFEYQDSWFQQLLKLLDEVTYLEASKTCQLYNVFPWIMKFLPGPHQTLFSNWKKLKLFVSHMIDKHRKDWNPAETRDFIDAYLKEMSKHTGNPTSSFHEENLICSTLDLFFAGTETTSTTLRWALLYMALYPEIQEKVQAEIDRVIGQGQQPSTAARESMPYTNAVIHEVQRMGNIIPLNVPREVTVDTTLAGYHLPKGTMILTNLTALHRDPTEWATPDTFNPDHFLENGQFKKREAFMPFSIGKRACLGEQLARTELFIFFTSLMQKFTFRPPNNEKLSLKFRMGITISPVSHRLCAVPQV
Sequence of human CYP2D6, CYP2D6 (gene 1565) (P10635 whole entry, looked up): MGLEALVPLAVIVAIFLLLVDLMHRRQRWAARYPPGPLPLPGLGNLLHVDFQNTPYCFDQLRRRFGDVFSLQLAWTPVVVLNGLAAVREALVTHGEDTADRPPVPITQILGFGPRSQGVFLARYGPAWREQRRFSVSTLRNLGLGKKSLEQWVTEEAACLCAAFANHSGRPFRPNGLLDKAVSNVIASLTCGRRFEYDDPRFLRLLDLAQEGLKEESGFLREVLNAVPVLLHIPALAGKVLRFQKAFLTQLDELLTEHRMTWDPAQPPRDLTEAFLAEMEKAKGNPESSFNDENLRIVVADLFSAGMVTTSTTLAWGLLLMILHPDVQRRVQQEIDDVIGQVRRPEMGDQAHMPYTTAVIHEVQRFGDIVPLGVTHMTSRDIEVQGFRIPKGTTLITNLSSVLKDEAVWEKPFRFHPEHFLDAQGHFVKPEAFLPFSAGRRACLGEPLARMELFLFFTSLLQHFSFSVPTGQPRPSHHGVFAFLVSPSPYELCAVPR
Sequence of human CYP2C8, CYP2C8 (gene 1558) (P10632 whole entry, looked up): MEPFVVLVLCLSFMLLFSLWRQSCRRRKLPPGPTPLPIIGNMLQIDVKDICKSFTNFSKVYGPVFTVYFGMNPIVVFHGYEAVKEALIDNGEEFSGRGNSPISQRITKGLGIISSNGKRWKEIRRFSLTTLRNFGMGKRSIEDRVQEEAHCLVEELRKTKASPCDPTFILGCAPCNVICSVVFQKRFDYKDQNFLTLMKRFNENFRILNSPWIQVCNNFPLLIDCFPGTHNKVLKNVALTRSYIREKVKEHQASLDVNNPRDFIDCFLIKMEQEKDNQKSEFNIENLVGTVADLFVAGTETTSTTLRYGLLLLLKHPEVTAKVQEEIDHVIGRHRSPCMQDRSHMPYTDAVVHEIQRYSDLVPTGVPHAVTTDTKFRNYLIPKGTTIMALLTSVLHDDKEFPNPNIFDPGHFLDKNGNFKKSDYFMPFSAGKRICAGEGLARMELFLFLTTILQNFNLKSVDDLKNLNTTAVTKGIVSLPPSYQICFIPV
Sequence of human CYP1A2, CYP1A2 (gene 1544) (P05177 whole entry, looked up): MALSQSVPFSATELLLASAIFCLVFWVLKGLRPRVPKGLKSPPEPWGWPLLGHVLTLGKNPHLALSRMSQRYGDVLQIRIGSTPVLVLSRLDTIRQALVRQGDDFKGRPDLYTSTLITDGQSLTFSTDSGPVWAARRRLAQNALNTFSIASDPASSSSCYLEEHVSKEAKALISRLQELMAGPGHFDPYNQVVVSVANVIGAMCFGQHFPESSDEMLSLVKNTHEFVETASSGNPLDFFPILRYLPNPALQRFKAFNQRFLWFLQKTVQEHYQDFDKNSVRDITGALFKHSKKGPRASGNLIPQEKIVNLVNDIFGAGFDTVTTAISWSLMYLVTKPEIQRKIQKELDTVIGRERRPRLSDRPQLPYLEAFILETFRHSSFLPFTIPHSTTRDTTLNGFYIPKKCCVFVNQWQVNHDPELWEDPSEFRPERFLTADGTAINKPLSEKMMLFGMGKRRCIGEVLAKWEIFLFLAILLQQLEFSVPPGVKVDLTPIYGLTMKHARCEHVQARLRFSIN
Sequence of human CYP2C9, CYP2C9 (gene 1559) (P11712 whole entry, looked up): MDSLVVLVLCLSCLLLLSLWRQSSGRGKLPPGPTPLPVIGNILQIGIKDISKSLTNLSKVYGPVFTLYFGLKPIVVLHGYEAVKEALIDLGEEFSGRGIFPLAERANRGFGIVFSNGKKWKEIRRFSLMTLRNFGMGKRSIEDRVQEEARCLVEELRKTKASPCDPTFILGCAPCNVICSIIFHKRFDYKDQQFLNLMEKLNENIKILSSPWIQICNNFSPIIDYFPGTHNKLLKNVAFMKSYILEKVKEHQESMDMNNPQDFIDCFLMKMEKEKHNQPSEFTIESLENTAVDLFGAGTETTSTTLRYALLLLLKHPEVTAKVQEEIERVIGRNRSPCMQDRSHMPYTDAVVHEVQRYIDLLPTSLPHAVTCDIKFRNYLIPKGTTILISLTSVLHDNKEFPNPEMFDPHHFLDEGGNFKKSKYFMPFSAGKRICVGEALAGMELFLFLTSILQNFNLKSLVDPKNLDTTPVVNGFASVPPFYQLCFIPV

One assay deals with human CYP2B6, CYP2B6 (gene 1555) (UniProt P20813). Kind of assay: NVS_ADME_hCYP2B6: NovaScreen (NVS) CYP450-related Enzyme Activity (ADME) Assay for human CYP2B6 (AID 2283101). The method in brief:
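Fluorescence-based enzyme activity of recombinant human CYP2B6, measured 1 h post-dose against acetonitrile vehicle baseline. Screened at a single concentration of 10 uM in duplicate before concentration-response follow-up.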
In the case of `COc1nn(CSP(=S)(OC)OC)c(=O)s1`, the concentration at half-maximal activity (AC50) is 0.35 µM (active).

For the molecule `O=S1OCC2C(CO1)C1(Cl)C(Cl)=C(Cl)C2(Cl)C1(Cl)Cl` (centres undefined), the AC50 is 4.85 µM (active).

On to `CCOC1Oc2ccc(OS(C)(=O)=O)cc2C1(C)C` (centres undefined), for which the AC50 is 5.43 µM (active).

As to `Oc1ccc(Cl)cc1Cc1ccccc1`, the AC50 was 7.66 µM (active) [middle of 6 runs].

As for `CC(C)(C)C(O)/C(=C\c1ccc(Cl)cc1Cl)n1cncn1` (centres undefined), the AC50 is 0.974 µM (active).

With `CN1CSC(=S)N(C)C1`, the AC50 is 10 µM (active).

Take `COP(=S)(OC)Oc1ccc(SC)c(C)c1`: the half-maximal activity concentration (AC50) is 8.76 µM (active).

On to `COP(=S)(OC)Oc1ccc([N+](=O)[O-])cc1`, for which the AC50 was 0.547 µM (active).

For the molecule `CCCN(CCOc1c(Cl)cc(Cl)cc1Cl)C(=O)n1ccnc1`, the AC50 was 0.124 µM (active).

Turning to `C#CCN1C(=O)COc2cc(F)c(N3C(=O)C4=C(CCCC4)C3=O)cc21`, the concentration at half-maximal activity (AC50) was 4.2 µM (active).

The next assay has as its target human CYP1A2, CYP1A2 (gene 1544) (UniProt P05177). Briefly: NVS_ADME_hCYP1A2: NovaScreen (NVS) CYP450-related Enzyme Activity (ADME) Assay for human CYP1A2 (AID 2283102).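 As to AC50: fluorescence from turnover of a fluorogenic substrate by recombinant insect-cell CYP1A2; potency for inhibition since loss of fluorescence marks reduced CYP1A2 activity.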 The method in brief:
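Compounds were tested at 10 uM in duplicate against recombinant CYP1A2 produced in insect cells. Enzyme activity was measured by fluorescence 0.5 h after dosing, with loss of signal versus acetonitrile control. Active compounds were re-tested in concentration series.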
As for `COc1nn(CSP(=S)(OC)OC)c(=O)s1`, the AC50 is 3250 nM (active).

For the molecule `Oc1cc(Cl)ccc1Oc1ccc(Cl)cc1Cl`, the AC50 was 9330 nM (active).

Take `O=C(Nc1ccccc1)Nc1cnns1`: the AC50 was 3550 nM (active).

Regarding `N#Cc1c(Cl)c(Cl)c(Cl)c(C#N)c1Cl`, the half-maximal activity concentration (AC50) was 406 nM (active).

Regarding `Oc1ccc(Cl)cc1Cc1ccccc1`, the molecule was classed as inactive.

Consider `COP(=S)(OC)Oc1ccc(SC)c(C)c1`, for which the AC50 was 2760 nM (active).

For the molecule `COP(=S)(OC)Oc1ccc([N+](=O)[O-])cc1`, the half-maximal activity concentration (AC50) is 1060 nM (active).

Regarding `CCCN(CCOc1c(Cl)cc(Cl)cc1Cl)C(=O)n1ccnc1`, the AC50 is 616 nM (active).

For the molecule `C#CCN1C(=O)COc2cc(F)c(N3C(=O)C4=C(CCCC4)C3=O)cc21`, the molecule was classed as inactive.

The next assay has as its target human CYP2C8, CYP2C8 (gene 1558) (UniProt P10632). Kind of assay: NVS_ADME_hCYP2C8: NovaScreen (NVS) CYP450-related Enzyme Activity (ADME) Assay for human CYP2C8 (AID 2283104; active = hit-call score of the fitted dose curve at least 0.9, where 1 is the maximum; inactive = score below 0.9). The method in brief:
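Recombinant human CYP2C8 with fluorogenic substrate, 0.5 h, fluorescence intensity; signal loss fitted versus acetonitrile. Screened in duplicate at 10 uM, then actives run in concentration-response up to 20 uM.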
For `Oc1cc(Cl)ccc1Oc1ccc(Cl)cc1Cl`, the AC50 was 4510 nM (active).

Regarding `O=C(NC(=O)c1c(F)cccc1F)Nc1ccc(OC(F)(F)C(F)OC(F)(F)F)c(Cl)c1` (centres undefined), the result was inactive.

Take `N#Cc1c(Cl)c(Cl)c(Cl)c(C#N)c1Cl`: the AC50 is 213 nM (active).

As to `CC[C@H](C)[C@H]1O[C@]2(C=C[C@@H]1C)C[C@@H]1C[C@@H](C/C=C(\C)[C@@H](O[C@H]3C[C@H](OC)[C@@H](O[C@H]4C[C@H](OC)[C@@H](O)[C@H](C)O4)[C@H](C)O3)[C@@H](C)/C=C/C=C3\CO[C@@H]4[C@H](O)C(C)=C[C@@H](C(=O)O1)[C@]34O)O2` (tested in a mixture with another compound), the concentration at half-maximal activity (AC50) was 2790 nM (active).

With `O=C1c2ccccc2C(=O)N1SC(Cl)(Cl)Cl`, the AC50 was 245 nM (active).

As to `O=S(=O)(O)C(F)(F)C(F)(F)C(F)(F)C(F)(F)C(F)(F)C(F)(F)C(F)(F)C(F)(F)F`, the AC50 is 4040 nM (active).

With `O=C(O)C(F)(F)C(F)(F)C(F)(F)C(F)(F)C(F)(F)C(F)(F)C(F)(F)F`, the result was inactive.

Consider `CCCN(CCOc1c(Cl)cc(Cl)cc1Cl)C(=O)n1ccnc1`, for which the concentration at half-maximal activity (AC50) was 1850 nM (active).

Another assay has as its target human CYP2J2, CYP2J2 (gene 1573) (UniProt P51589). Briefly: NVS_ADME_hCYP2J2: NovaScreen (NVS) CYP450-related Enzyme Activity (ADME) Assay for human CYP2J2 (AID 2283106). How it is done: NVS_ADME_hCYP2J2 is a biochemical, single-readout assay that uses extracted gene-proteins in a cell-free assay. Measurements were taken 1 hour after chemical dosing in a 96-well plate.NVS_ADME_hCYP2J2 is one of one assay component(s) measured or calculated from the NVS_ADME_hCYP2J2 assay. It is designed to make measurements of enzyme activity, a form of enzyme reporter, as detected with fluorescence intensity signals by Fluorescence technology.Data from the assay component NVS_ADME_hCYP2J2 was analyzed into 1 assay endpoint. This assay endpoint, NVS_ADME_hCYP2J2, was analyzed in the positive analysis fitting direction relative to Acetonitrile as the negative control and baseline of activity. Using a type of enzyme reporter, loss-of-signal activity can be used to understand changes in the enzymatic activity as they relate to the gene CYP2J2. Furthermore, this assay endpoint can be referred to as a primary readout, because this assay has produced multiple assay endpoints where this one serves a enzymatic activity function. To generalize the intended target to other relatable targets, this assay endpoint is annotated to the cyp intended target family, where the subfamily is xenobiotic metabolism.
Binding assays used specific radioligands (tritiated, iodinated) with non-radioactive competitive displacement ligands in agonist or antagonist protocols (as indicated) and various reference compounds and inhibitors to titrate specific binding to receptors and transporters. Most enzyme assays (CYPs, kinases, phosphatases, proteases, HDACs) used recombinant protein and specific substrates (fluorescence mostly, some colorimetric and radioactive) and inhibitors, followed by a biochemical separation of substrate and product. All assays for the biochemical HTS were initially run in duplicate at a single concentration (10 uM for CYP450 assays and 25 uM for all others). Assay-chemical combinations meeting a pre-defined threshold (e.g., 30% inhibition and other criteria defined below) were then run in singleton concentration-response format with maximum concentration of 20 uM for CYPs and 50 uM for all others. Each assay was run with positive and negative controls, and concurrent controls on every plate. The follow-up (secondary) screen tested active chemical-pairs in concentration series, as well as a few additional assays not tested in the primary screen, some selected negative inactives, and several cases re-run in the concentration series for confirmatory purposes.
With `COc1nn(CSP(=S)(OC)OC)c(=O)s1`, the AC50 was 2060 nM (active).

Consider `O=C(Nc1ccccc1)Nc1cnns1`, for which the outcome was inactive.

Regarding `CC[C@H](C)[C@H]1O[C@]2(C=C[C@@H]1C)C[C@@H]1C[C@@H](C/C=C(\C)[C@@H](O[C@H]3C[C@H](OC)[C@@H](O[C@H]4C[C@H](OC)[C@@H](O)[C@H](C)O4)[C@H](C)O3)[C@@H](C)/C=C/C=C3\CO[C@@H]4[C@H](O)C(C)=C[C@@H](C(=O)O1)[C@]34O)O2` (tested in a mixture with another compound), the concentration at half-maximal activity (AC50) is 5470 nM (active).

As to `CC(C)(C)C(O)/C(=C\c1ccc(Cl)cc1Cl)n1cncn1` (centres undefined), the concentration at half-maximal activity (AC50) is 2210 nM (active).

In the case of `COP(=S)(OC)Oc1ccc(SC)c(C)c1`, the concentration at half-maximal activity (AC50) was 1060 nM (active).

Take `COP(=S)(OC)Oc1ccc([N+](=O)[O-])cc1`: the AC50 was 2250 nM (active).

For `CCCN(CCOc1c(Cl)cc(Cl)cc1Cl)C(=O)n1ccnc1`, the AC50 is 94 nM (active).

Take `C#CCN1C(=O)COc2cc(F)c(N3C(=O)C4=C(CCCC4)C3=O)cc21`: the half-maximal activity concentration (AC50) is 2500 nM (active).

Another assay addresses human CYP2D6, CYP2D6 (gene 1565) (UniProt P10635). Kind of assay: NVS_ADME_hCYP2D6: NovaScreen (NVS) CYP450-related Enzyme Activity (ADME) Assay for human CYP2D6 (AID 2283107). The method in brief:
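Compounds were first tested in duplicate at 10 uM against recombinant enzyme produced in insect cells, with substrate turnover measured by fluorescence after 1 hour. Decreased signal, referenced to acetonitrile vehicle, was taken as reduced enzyme activity. Active chemicals went on to concentration-response testing.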
Turning to `COc1nn(CSP(=S)(OC)OC)c(=O)s1`, the AC50 was 3830 nM (active).

For the molecule `COC(=O)c1ccccc1S(=O)(=O)NC(=O)Nc1nc(C)nc(OC)n1`, the call was inactive.

As to `CNC(=O)CSP(=S)(OC)OC`, the molecule was called inactive.

As to `[2H]C1([2H])[n+]2ccccc2-c2cccc[n+]2C1([2H])[2H]`, the AC50 is 2030 nM (active).

As for `Oc1ccc(Cl)cc1Cc1ccccc1`, the AC50 was 10000 nM (active).

On to `O=C1c2ccccc2C(=O)N1SC(Cl)(Cl)Cl`, for which the outcome was inactive.

For the molecule `COP(=S)(OC)Oc1ccc([N+](=O)[O-])cc1`, the AC50 was 4790 nM (active).

Turning to `CCCN(CCOc1c(Cl)cc(Cl)cc1Cl)C(=O)n1ccnc1`, the AC50 is 2180 nM (active).

Another assay deals with human CYP2C9, CYP2C9 (gene 1559) (UniProt P11712). Briefly: NVS_ADME_hCYP2C9: NovaScreen (NVS) CYP450-related Enzyme Activity (ADME) Assay for human CYP2C9 (AID 2283108). The method in brief:
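Recombinant human CYP2C9 expressed in SF9 cells, fluorogenic substrate, fluorescence read 0.75 h after dosing. Chemicals first run in duplicate at 10 uM, with actives followed in concentration series; loss of signal versus acetonitrile baseline.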
For `COc1nn(CSP(=S)(OC)OC)c(=O)s1`, the concentration at half-maximal activity (AC50) is 2.88 µM (active).

On to `CC1(C)C(C=C(Cl)Cl)C1C(=O)OC(C#N)c1ccc(F)c(Oc2ccccc2)c1` (centres undefined), for which the half-maximal activity concentration (AC50) is 10 µM (active).

`Oc1ccc(Cl)cc1Cc1ccccc1`: the concentration at half-maximal activity (AC50) is 6.54 µM (active) [middle of 7 runs].

On to `CC(C)(C)C(O)/C(=C\c1ccc(Cl)cc1Cl)n1cncn1` (centres undefined), for which the AC50 is 0.721 µM (active).

Regarding `O=C(O)C(F)(F)C(F)(F)C(F)(F)C(F)(F)C(F)(F)C(F)(F)C(F)(F)F`, the half-maximal activity concentration (AC50) is 0.237 µM (active) and the result was inactive.

On to `CC(C)(C)C(O)C(Oc1ccc(Cl)cc1)n1cncn1` (centres undefined), for which the half-maximal activity concentration (AC50) was 5.02 µM (active) and 7.84 µM (active); the call was inactive.

Consider `COP(=S)(OC)Oc1ccc(SC)c(C)c1`, for which the AC50 was 5.54 µM (active).

For the molecule `COP(=S)(OC)Oc1ccc([N+](=O)[O-])cc1`, the AC50 was 4.05 µM (active).

Take `CCCN(CCOc1c(Cl)cc(Cl)cc1Cl)C(=O)n1ccnc1`: the half-maximal activity concentration (AC50) is 0.578 µM (active).
